The panel holds about 83,000 compounds, 20% with a hit somewhere; the sample as a whole holds those more often.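 Single-concentration screen, 48 h exposure, 96-well plates. Endpoint: percent growth. Below 10 = active.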 A number with no mark means an inactive call. The source made the active and inactive calls.
What follows are molecules tested on NCI-H226 lung (assay: NCI-60 one-dose screen, 48 h (100 = growth as untreated, 0 = no growth, -100 = all killed)). Conditions: 10 µM unless noted.
Cc1ccc(Cl)cc1NC(=O)c1cc2ccccc2cc1O was tested, and the growth was -35.6% (active).
Work on CC1SC(c2ccc(OCc3ccccc3)cc2)N(NC(=O)C(O)(c2ccccc2)c2ccccc2)C1=O (stereo not drawn) yielded a growth of 84.5%.
For O=c1cc(C2NNC(=S)N2)c2ccc3ccccc3c2o1 (stereo not drawn), the growth was 101%.
Molecule Cc1ccc(Nc2nc(N)nc(CSCC(=O)NN)n2)cc1 has a growth of 97.8%.
Work on O=[N+]([O-])c1ccc(OCCO)cc1 yielded a growth of 99.7%.
For O=C(CSc1nnc(-c2ccc(NC(=O)c3cccnc3)cc2)o1)N[C@@H](Cc1ccc(O)cc1)C(=O)O, the growth was 102%.
For O=C(/C=C/c1ccco1)c1ccc(Nc2nc(Nc3ccc(F)cc3)nc(Nc3ccc(Cl)cc3)n2)cc1, the growth was 86%.
CCOC(=O)c1c(-c2ccc(Cl)cc2)c(C#N)c(=O)n(-c2ccccc2CC)c1N was tested, and the growth was 85.4%.
Work on COC(=O)[C@]12CC[C@@H](C)[C@H](C)[C@@H]1C1=CC[C@@H]3[C@@]4(C)C(C=O)=C[C@@](C)(COC(C)=O)C4=CC[C@@]3(C)[C@]1(C)CC2 yielded a growth of 11.2%.
In the case of C[C@]12CC[C@@H]3c4cc(OC(F)F)c(O)cc4CC[C@H]3[C@@H]1CC[C@@H]2OS(N)(=O)=O, the growth is reported as 57.4%.
NCCCNc1nc2ccccc2c2c(=O)c3cccc(Cl)c3sc12 showed a growth of 59.6%.
O=C(N=c1oc2ccccc2cc1-c1cc2ccccc2[nH]1)c1ccc(Cl)cc1 was tested, and the growth was 84.6%.
For CSc1n(Cc2ccc3ccccc3c2)c(C)c[n+]1Cc1ccc2ccccc2c1, the growth was -37% (active).
For COC(=O)CCC1=C(C)C2=NC1=CC1=NC(=CC3=NC(=Cc4[nH]c(/c(=C(/C)O)c4C)=C2)C(C(C)=O)=C3C)C(C)=C1CCC(=O)OC, the growth was 83.9%.
Work on COc1ccc(Nc2nnc(SCc3ccccc3F)s2)cc1 yielded a growth of 87.2%.
O=C(N/N=C/C=C/c1ccc([N+](=O)[O-])o1)c1cc2ccccc2cc1O was tested, and the growth was -72.3% (active).
In the case of OC(COc1ccccc1Cl)COc1ccccc1Cl, the growth is reported as 95.3%.
Work on c1ccc(-c2nc([P+](c3ccccc3)(c3ccccc3)c3ccccc3)c(N3CCOCC3)o2)cc1 yielded a growth of 34.7%.
For O=C1CCc2c(sc3[nH]c(=S)n(-c4ccc(OC(F)(F)F)cc4)c(=O)c23)C1, the growth was 72.4%.
O=C(Nc1ccc(Cl)cc1)Nc1ccc(Cl)c(C(F)(F)F)c1 was tested, and the growth was 2.69% (active).
Molecule COc1ccc(C2CC(c3cccc(OC)c3)=NN2C(=O)c2cc(OC)c(OC)c(OC)c2)cc1 (stereo not drawn) has a growth of 79.9%.
Molecule CCOC(=O)C/C(C)=N\NC(=O)c1ccncc1 has a growth of 112%.
Work on COc1ccc2oc3c(C)c4c(c(C)c3c2c1)C(=O)N(Cc1ccccc1)C4=O yielded a growth of 90.1%.
Work on CC(C)=C[C@@H]1c2c(c3ccccc3n(C)c2=O)O[C@H]2c3c(c4ccccc4n(C)c3=O)OC(C)(C)[C@@H]12 yielded a growth of 101%.
Cc1ccc(NCCN(C)C)c2c(=O)c3ccccc3sc12 was tested, and the growth was 32.3%.
In the case of C=C1C(=O)O[C@H]2[C@H]1CC/C(COC(=O)C(=O)c1c[nH]c3ccccc13)=C\CC[C@@]1(C)O[C@@H]21, the growth is reported as -61.6% (active).
With Oc1ccc(CN2CCC(N3CCOCC3)CC2)c2cccnc12 the growth was 64.6%.
O=C1CCC2=C3C4CCCCC4C(=O)C4CCCC(OC2C1)C34 (stereo not drawn) gave a growth of 92.6%.
For Cc1cc(=O)[nH]c(N=Nc2c(O)[nH]c3ccccc23)n1, the growth was 97.9%.
In the case of COc1cc(/C=C/C(=O)N2CCN(C(=O)c3cc(OC)c(OC)c(OC)c3)CC2)ccc1OCCCN1C(=O)c2cccc3cccc(c23)C1=O, the growth is reported as 87%.
Cc1ccc(S(=O)(=O)N/N=C\c2cc(Cl)ccc2O)cc1 showed a growth of 96.4%.
Molecule COc1cc(OC)cc(C2CC(=O)Nc3c2c(C)nn3-c2nc3ccccc3[nH]2)c1 (stereo not drawn) has a growth of 36.5%.
Cc1ccc(S(=O)(=O)n2cc(CNc3ccc(N4CCOCC4=O)cc3)c3ccccc32)cc1 was tested, and the growth was 92.4%.
For CC1O[C@@H](OC2[C@H](OC(=O)/C=C/c3ccc(O)c(O)c3)C(COC3O[C@H](C)C(O)C(O)[C@@H]3O)O[C@@H](OCCc3ccc(O)c(O)c3)[C@H]2O)[C@@H](O)C(O)[C@H]1O (stereo partly drawn), the growth was 112%.
CS(=O)c1cccc(-c2ccc3nc(N)n(-c4ccc(C(F)(F)F)cc4)c(=O)c3c2)c1 (stereo not drawn) was tested, and the growth was 90.9%.
With CCOc1ccccc1-n1c(CN2CCN(C(=O)COc3ccc(CNCCCCCCN4C5CCCC4CC(OC(=O)Nc4cc(C)ccc4OC)C5)cc3)CC2)nc2ccccc2c1=O (stereo not drawn) the growth was -73.5% (active).
Work on O=C(O)CN1C(=O)CCC1=O yielded a growth of 101%.
For Cc1cccc(NC(=O)CSc2nc3ccccc3[nH]2)c1, the growth was 92%.

Source: PubChem BioAssay (NCI)
